Data published in PubChem BioAssay (NCI).
This is part of a sample that, as a whole, favours compounds with a hit. Of some 83,000 tested, about 20% had one in any assay.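 Compound tested at a single concentration for 48 hours in 96-well plates; a percent growth value below 10 was scored as active.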 Active and inactive are the calls of the source.

test system: MDA-MB-468 breast; assay: NCI-60 one-dose screen, 48 h (100 = growth as untreated, 0 = no growth, -100 = all killed); settings: 10 µM unless noted

Row | Compound | growth
1 | CNCCCNc1nc2ccccc2c2c(=O)c3cc(F)ccc3sc12 | -57.3% (active)
2 | CS(=O)(=O)N1CCc2c(-c3cnc(N)nc3)nc(N3CCOCC3)nc21 | -27.9% (active)
3 | COc1ccccc1NC(=O)C1CC(c2ccc(F)cc2)=NO1 (stereo not drawn) | 99.7% (inactive)
